HEK cytotox – cytotoxic compounds in HEK 293 cells; AID 1345083; HEK 293 viability, ATP luminescence (CellTiter-Glo), 48-72 h; Potency, µM (titrated, usually from 115 µM), most hits filed as inhibitors; actives 6.6% (n = 94,000); also: nearly all actives have a fitted effect of over 60% in size
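ATP-coupled CellTiter-Glo luminescence served as viability read-out, recorded 10 min after reagent addition at room temperature. HEK 293 cells, 250 cells/well, had been incubated with pintool-transferred compound for 48 or 72 hr at 37 degree Celsius.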
Luciferase inh – inhibitors of firefly (Photinus pyralis) luciferase; P08659; Potency, µM (doses to about 115 µM), hits mostly inhibitors; purified P. pyralis luciferase, luminescence, biochemical; actives 2.5% (n = 76,000); also: nearly all actives have a fitted effect of over 65% in size
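Luminescence read by CCD imager after adding enzyme (10nM final) to wells holding compound, titrated in qHTS. Substrates 10uM each D-luciferin and ATP; buffer 50mM Tris acetate pH 7.5, 10mM Mg acetate, Tween-20, BSA.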
hNpr1 antagonist – human Npr1 receptor antagonism | P16066 | AID 1347048 | actives 1.6% (n = 76,000) | Potency, µM (series often up to 46.3 µM), hits mostly inhibitors | HEK293 hNpr1 GloSensor cGMP, ANP-stimulated luminescence; calls by dose curve; also: nearly all actives have a fitted effect of over 60% in size
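HEK293 cells stably expressing human Npr1 and cGMP GloSensor pGS-40F, loaded 2 h with 2% GloSensor reagent, given compound 30 min at room temperature. Luminescence read before and 20 min after 0.1 nM hNppA.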
3T3 cytotox – kills NIH 3T3 cells. NIH 3T3 viability, CellTiter-Glo ATP luminescence, 48-72 h. Potency, µM (doses to about 96.7 µM), usual class: inhibitors. actives 4.3% (n = 94,000). AID 1345082; also: nearly all actives have a fitted effect of over 55% in size
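Mouse fibroblast NIH 3T3 cells, 400 per well, received compound via pintool and were incubated for 48 or 72 hr prior to CellTiter-Glo ATP luminescence measurement.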
NPR1 antag cnf – confirmation of human Npr1 natriuretic peptide receptor antagonists; shares compounds with hNpr1 antagonist; HEK293 hNpr1 cGMP GloSensor luminescence, ANP-stimulated; Potency, µM (series often up to 57.6 µM), usual class: inhibitors; actives 76% (n = 1,400); calls by dose curve; also: nearly all actives have a fitted effect of over 70% in size
NPR2 antag – selectivity test of Npr1 antagonists against human Npr2; shares compounds with hNpr1 antagonist; HEK293 hNpr2 GloSensor cGMP luminescence, CNP-stimulated; Potency, µM (top dose mostly 57.6 µM), actives largely listed as inhibitors; actives 67% (n = 1,400); calls by dose curve; also: nearly all actives have a fitted effect of over 70% in size
FLuc inh counter – counter-screen for Npr1 antagonists: firefly luciferase inhibitors. Potency, µM (highest dose often 57.6 µM), usual class: inhibitors. actives 0.7% (n = 1,400). purified FLuc enzyme, luminescence, Km substrate. shares compounds with hNpr1 antagonist
GloSensor ctrl – reduces cGMP signal in GloSensor control cells; Potency, µM (doses to about 57.6 µM), actives largely listed as inhibitors; HEK293 GloSensor cGMP, SNP-stimulated, luminescence; actives 69% (n = 1,400); shares compounds with hNpr1 antagonist; calls by dose curve; also: nearly all actives have a fitted effect of over 70% in size
Numbers stand for hits; – = inactive; ? = inconclusive; · = not tested or not shown. Rows were chosen to be rich in hits. Some 11% of all compounds tested hit in one or more screens of this group. Unless noted, calls follow the shape of the dose curve; as a rule, active = well fitted curve in the direction sought with a large enough effect; inconclusive = small, poorly fitted or top-dose-only effect, or another doubt; inactive = no such curve, though single readings can be large; an effect the other way counts as inactive or inconclusive.

SMILES | HEK cytotox | Luciferase inh | hNpr1 antagonist | 3T3 cytotox | NPR1 antag cnf | NPR2 antag | FLuc inh counter | GloSensor ctrl
Cn1cc(C(=O)Nc2ccc3c(c2)C(=O)N2CCC[C@H]2C(=O)N3)c2ccccc21 | – | – | – | – | · | · | · | ·
O=C(c1cc(C2CC2)[nH]n1)N1CCC2(CC1)NC(=O)N(c1cccc(F)c1)N2 | ? | – | – | ? | · | · | · | ·
CCOc1ccc(C(O)Cn2ccn3nc(-c4ccccc4C)cc3c2=O)cc1 (stereo not given) | 35µM | – | 13µM | ? | 17µM | ? | – | 11µM
COc1ccc(C(=O)NCCc2noc(-c3ccccc3)n2)cc1F | ? | – | ? | ? | ? | – | – | –
Cc1c(C(=O)N(C)Cc2cc(-c3cccnc3)no2)oc2c(F)cccc12 | ? | – | ? | ? | ? | – | – | –
OC1CC(c2cc(N3CCC(CCn4cccn4)CC3)ncn2)C1 (stereo not given) | ? | – | 7.9µM | ? | 14µM | 12µM | – | 9.7µM
Cc1ccc(CNC(=O)Cn2c(N3CCc4ccccc4C3)nc(C)cc2=O)cc1 | ? | – | ? | ? | · | · | · | ·
COc1ccc(NC(=O)c2ccc3c(c2)N(S(=O)(=O)c2ccccc2)CC3)cc1 | ? | – | 10µM | – | 24µM | 24µM | – | 22µM
CC(=O)Nc1ccc(CN(C)C(C)c2cccs2)cc1 (stereo not given) | – | – | – | – | · | · | · | ·
O=C(N1CCC(n2cc(-c3nc(-c4ccccc4)no3)nn2)CC1)C1(c2ccccc2)CC1 | 32µM | – | 13µM | ? | 24µM | 27µM | – | 24µM
Cc1cccc2c1nc1n2[C@@H](CNCc2ccc(S(C)(=O)=O)cc2)COC1 | ? | – | 25µM | ? | 31µM | 35µM | – | 22µM
CC(=O)Oc1c(-c2ccc(NC(=O)C3CC3)cc2)c(-c2ccccc2F)nn1-c1ccccc1 | – | – | – | – | · | · | · | ·
Cc1cc(F)ccc1-c1[nH]nc2ncc(-c3cnn(C)c3)nc12 | ? | – | – | – | · | · | · | ·
O=C(Cc1ccccn1)NC1CCN(c2nc3ncccc3o2)CC1 | – | – | – | – | · | · | · | ·
COCCCNC(=O)c1nc2cccnc2n(C2CC2)c1=O | – | · | · | – | · | · | · | ·
O=C(Nc1ccc(Cl)cc1Cl)c1c[nH]c2cccnc12 | ? | · | · | ? | 21.5µM | 13.5µM | 0.959µM | ?
CC(C)NC(=O)c1cc(-c2cccc(C(F)(F)F)c2)c2nncn2n1 | – | · | · | – | · | · | · | ·
COc1ccc(C(=O)N2CCCN(c3cc(-c4ccccc4)[nH]n3)CC2)c(C)c1 | ? | – | 11µM | ? | 17µM | 19µM | – | 17µM
O=C1COc2ccc(-c3ccsc3)nc2CN1 | – | – | – | ? | · | · | · | ·

Screening results from PubChem.
